From PubChem BioAssay (Tox21)
Records with an inconclusive call do not appear. Active and inactive are the calls of the source. The call rests on the fitted dose curve.

Biological target: D(2) dopamine receptor (Homo sapiens) (UniProt P14416)
Test: Dopamine D2 receptor (DRD2) small molecule agonists, cell-based qHTS assay (AID 1963594); further: nearly all actives have a fitted effect of over 35% in size
Settings: HEK293-DRD2 cAMP HTRF, agonist mode, 30 min; series mostly up to 92.4 µM; activation: at the top concentration
Source text: National Center for Advancing Translational Sciences [NCATS]
Division of Preclinical Innovation [DPI]
U.S. Environmental Protection Agency [EPA]
National Institutes of Environmental Health Sciences [NIEHS]
National Toxicology Program [NTP]
U.S. Food and Drug Administration [FDA]
DRD2 is the D2 subtype of the dopamine receptor, which is coupled to Gi subtype of G protein-coupled receptor. This G protein-coupled receptor inhibits adenylyl cyclase activity. The DRD2-HEK293 cell line stably expressing D2 dopamine receptor can be used for screening agonists and antagonists of interactions between D2 and its ligands. The Hek293-DRD2 cAMP assay is based on HTRF technology. It measures changes of cAMP accumulation in response to Gi coupled GPCR activation or inhibition.
Tox21 Assay Protocol Summary:
DRD2-Hek293 cells were dispensed at 600 cells/3uL/well in 1536-well white plates using a Multidrop Dispenser. After the assay plates were incubated at a 37 C/5% CO2 incubator for 24 h, 1 uL of Ro20-1724 at final concentration of 0.1 mM was transferred to the assay plate by a Flying Reagent Dispenser. Following Ro20-1724 addition, 23 nL of compound dissolved in DMSO, positive controls or DMSO only was added to the assay plates via Wako pintool station. The assay plates were incubated at room temperature for 10 min. Next, 1 uL of NKH477 at 200nM was added into the plates. After the assay plates were incubated at room temperature for an additional 30 min, 2.5 ul/well of cAMP-d2 and 2.5 ul/well of anti-cAMP-cryptate were added respectively into the assay plates using a Flying Reagent Dispenser. The plates were incubated at room temperature for 1 h. The fluorescence intensity in the plates was measured at 340 nm excitation and 665 & 620 nm emission by an Envision plate reader.
On the % scale 0 is the no-effect control and ±100 the full control effect.

D(2) dopamine receptor (Homo sapiens), sequence (P14416 whole entry, looked up): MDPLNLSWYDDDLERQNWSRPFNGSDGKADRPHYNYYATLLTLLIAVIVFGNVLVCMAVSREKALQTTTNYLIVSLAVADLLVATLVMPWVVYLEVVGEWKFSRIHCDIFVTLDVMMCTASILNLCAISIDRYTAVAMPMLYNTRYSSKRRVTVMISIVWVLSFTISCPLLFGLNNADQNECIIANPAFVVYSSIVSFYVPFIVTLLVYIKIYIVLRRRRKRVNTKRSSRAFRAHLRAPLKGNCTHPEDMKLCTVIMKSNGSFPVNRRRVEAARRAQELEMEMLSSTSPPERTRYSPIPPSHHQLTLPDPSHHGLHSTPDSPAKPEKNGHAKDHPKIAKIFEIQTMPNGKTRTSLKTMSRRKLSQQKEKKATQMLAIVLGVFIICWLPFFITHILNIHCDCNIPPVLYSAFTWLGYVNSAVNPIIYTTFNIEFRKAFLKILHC

SMILES	activation
Oc1cccc(-c2ccccc2)c1	4.1% (inactive)
CC(=O)[O-].CC(=O)[O-].[Co+2]	2.02% (inactive)
C=CCOC(C)=O	-4.39% (inactive)
ClP(Cl)(Cl)(Cl)Cl	1.99% (inactive)
C[N+]1(C)[C@@H]2CC[C@H]1CC(OC(=O)C(CO)c1ccccc1)C2 (stereo not given in full)	7.93% [at 42.5 µM] (inactive)
CCCCn1cc[n+](C)c1.[Cl][Fe-]([Cl])([Cl])[Cl]	3.24% (inactive)
CC(Cl)CN(C)C (stereo not given)	0.601% (inactive)
CC(C)CC(N(C)C)C1(c2ccc(Cl)cc2)CCC1 (stereo not given)	2.11% [at 42.5 µM] (inactive)
Oc1ccc(C(=C(Cl)Cl)c2ccc(O)cc2)cc1	-3.54% (inactive)
N#CCc1ccc(Cl)cc1	-0.579% (inactive)
c1ccc2c(c1)CCNC2	-0.0562% (inactive)
CCSCc1ccccc1OC(=O)NC	-8.94% (inactive)
O=C(O)COc1ccc(Cl)cc1	0.983% (inactive)
CC(C)NCC(O)c1ccc(N)c(C#N)c1 (stereo not given)	-6.81% [at 42.5 µM] (inactive)
COc1cccc(C(=O)NN(C(=O)c2cc(C)cc(C)c2)C(C)(C)C)c1C	-0.095% (inactive)
C/C(=C\c1ccccc1)[N+](=O)[O-]	1.36% (inactive)
CCCSP(=S)(OCC)Oc1ccc(SC)cc1 (stereo not given)	-6.08% (inactive)
CCNC(=O)NC(=O)/C(C#N)=N/OC	-1.58% (inactive)
Oc1c(Cl)c(Cl)cc(Cl)c1Cl	4.03% (inactive)
Cc1nnc2n1-c1sc(CCc3ccc(CC(C)C)cc3)cc1C(c1ccccc1Cl)=NC2C (stereo not given)	-11.6% [at 42.5 µM] (inactive)

SMILES	activation
CCOP(=S)(OCC)SCSP(=S)(OCC)OCC	4.57% (inactive)
O=C1NC(=O)C(=O)C(=O)N1	3.18% (inactive)
C=CCC1=C(C)[C@@H](OC(=O)[C@@H]2[C@@H](C=C(C)C)C2(C)C)CC1=O	0.484% (inactive)
O=CCCl	3.06% (inactive)
CC(c1ccccc1)(c1ccc(O)cc1)c1ccc(O)cc1	-2.54% (inactive)
CCNc1nc(NC(C)C(C)C)nc(SC)n1 (stereo not given)	5.48% (inactive)
CCC(C)Nc1c([N+](=O)[O-])cc(C(C)(C)C)cc1[N+](=O)[O-] (stereo not given)	-4.89% (inactive)
CCCCOCN(C(=O)CCl)c1c(CC)cccc1CC	-14.2% (inactive)
O=C1C(I)=CC(=C(c2cc(I)c(O)c(I)c2)c2ccccc2C(=O)O)C=C1I	10.1% [at 42.5 µM] (inactive)
Clc1ccc(-c2ccc(Cl)c(Cl)c2Cl)c(Cl)c1Cl	-1.13% (inactive)
O=[N+]([O-])c1ccc(Cl)c(Cl)c1Cl	0.161% (inactive)
CCCCN(N=O)C(=N)N[N+](=O)[O-]	2.34% (inactive)
CCOP(=S)(OCC)Oc1ccc(Cl)cc1Cl	1.22% (inactive)
C=CCC1([C@H](C)CCC)C(=O)NC(=O)NC1=O	-3.76% (inactive)
OC(Cc1ccccc1Cl)(Cn1[nH]cnc1=S)C1(Cl)CC1 (stereo not given)	-0.253% (inactive)
NNC(=O)c1cccnc1	0.227% (inactive)
Nc1ccc([N+](=O)[O-])cc1Cl	0.447% (inactive)
CC1C(=O)C[C@]2(C(C)C)C[C@H]12 (stereo not given in full)	0.315% (inactive)
[CH3][Hg][Cl]	-0.108% (inactive)
CN1C2CCC(C)(C)C1CC(OC(=O)C(O)(c1cccs1)c1cccs1)C2 (stereo not given)	-7.76% [at 42.5 µM] (inactive)
